Compounds with a hit are over-represented: about 15% of the library has one in this group of screens.
Sm TGR block = S. mansoni TGR enzyme inhibition; Q962Y6; purified TGR, DTNB reduction, TNB absorbance 405 nm; Potency, µM (titrated, usually from 114 µM), actives largely listed as inhibitors; 3% of 360,000 active; further: nearly all actives have a fitted effect of over 60% in size
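TGR 20 nM + NADPH 100 uM (dispensed conc.), cpd preinc 15 min RT; start with NADPH (500 uM addition) then DTNB (15 mM addition). Kinetic TNB absorbance, 405 nm filter. Four-parameter Hill fit across titration.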
SARS PLpro yeast = SARS-CoV PLP inhibition in yeast; 0.19% of 330,000 active; Potency, µM (top dose mostly 32.9 µM), actives largely listed as activators; AID 485353; S. cerevisiae expressing SARS-CoV PLpro, growth rescue; calls by dose curve; further: nearly all actives have a fitted effect of over 55% in size
Pf growth 96h = P. falciparum growth inhibition at 96 hours | P. falciparum luciferase reporter growth, 96 h | Potency, µM (titrated, usually from 28.7 µM), hits mostly inhibitors | 6.9% of 320,000 active | AID 504834
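Cell-based qHTS: luciferase-tagged P. falciparum in erythrocytes (2% hematocrit, 0.05% parasitemia final) incubated with compounds for 96 hours, 37 C, 5% CO2; luciferase detection reagent then added and luminescence measured.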
Pf growth 48h = inhibits P. falciparum growth in the first generation, 48 h | AID 504832 | 5.9% of 310,000 active | Potency, µM (titrated, usually from 28.7 µM), usual class: inhibitors | P. falciparum luciferase growth in erythrocytes, 48 h
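Luciferase-expressing parasites in RBCs, 2% Hct / 0.1% parasitemia final; RPMI 1640 + 0.5% Albumax; 37 C, 5% CO2, one generation; luminescence read-out, lower signal = inhibition.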
HCV inhibitor = blocks hepatitis C virus; Potency, µM (top dose mostly 41.8 µM), actives largely listed as inhibitors; AID 651820; 3.4% of 340,000 active; Huh7.5.1 HCVcc-Cre infection, luciferase reporter, 44 h
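Infectious HCVcc-Cre (~0.5 moi) was added to cells just after compound, with cells seeded 4 h earlier at 1,000 per well. Luciferase activity after 44 h culture reported infection; substrate was incubated 15 min at room temperature before reading.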
HCMV inh = human cytomegalovirus inhibition; HFF cells, HCMV-luciferase reporter, 72 h; stronger effect = lower value; activity change, negative = inhibition, % at 57.5 µM; 4.5% of 410,000 active; AID 1259415; in the data active means activity change below about -60%; inconclusive means no clear call, values can overlap the other calls; inactive means above about -39%
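Inhibition of viral replication was scored as loss of reporter luminescence in HFFs infected with HCMV-luciferase (MOI 1 PFU/cell) for 72 h; compounds tested at 2 doses, normalized to buffer and Salinomycin controls.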
Each line names hits and unclear results; the compound was inactive in the other large screens. Unless noted, the call rests on the fitted dose curve; in most records, active means well fitted curve in the direction sought with a large enough effect; inconclusive means small, poorly fitted or top-dose-only effect, or another doubt; inactive means no such curve, though single readings can be large; an effect the other way counts as inactive or inconclusive.

Cc1ccc(-c2nnc(CSc3nc4cc5c(cc4cc3C)OCO5)o2)cc1	Pf growth 96h 13µM, HCV inhibitor inconclusive
CCN1CCN(Cc2ccc(NC(=O)c3ccc(C)c(NC(=O)C(=O)c4c[nH]c5ccccc45)c3)cc2C(F)(F)F)CC1	Pf growth 96h 0.415µM, Pf growth 48h 0.37µM, HCV inhibitor inconclusive, HCMV inh -101.0
COc1ccc(NC(=O)CCC(=O)c2cccs2)cc1Cl	none
O=C(CNC(=S)NC(=O)c1cccc([N+](=O)[O-])c1)c1ccccc1	Pf growth 96h 10.4µM
CCc1cc(=O)oc2cc3oc(C)c(C)c3cc12	Pf growth 96h inconclusive, Pf growth 48h inconclusive, HCV inhibitor inconclusive
Cc1ccc(Cl)cc1-n1ncc2c(NC3CCCCC3)ncnc21	HCMV inh -78 (no result: SARS PLpro yeast, Pf growth 96h, Pf growth 48h, HCV inhibitor)
CC(C)c1onc(C(=O)N2CCN(C(c3ccccc3)c3ccccc3)CC2)c1[N+](=O)[O-]	Pf growth 96h inconclusive, Pf growth 48h inconclusive, HCV inhibitor inconclusive, HCMV inh -98
C/C(N)=C(/C#N)C(=O)COC(=O)c1cc(C)n(-c2ccc(F)cc2)c1C	Pf growth 96h 3.3µM, Pf growth 48h 8.3µM, HCV inhibitor inconclusive
O=C(c1cccc(S(=O)(=O)N2CCc3ccccc32)c1)N1CCCC(C(F)(F)F)C1 (centres undefined)	Pf growth 96h inconclusive, Pf growth 48h inconclusive, HCV inhibitor 11.2µM, HCMV inh inconclusive
CC(=O)c1cccc(NC(=O)Cn2cc(C(=O)c3cccc(Cl)c3)c(=O)c3ccc(C)nc32)c1	none (no result: SARS PLpro yeast, Pf growth 96h, Pf growth 48h, HCV inhibitor)
COc1ccccc1-c1ccc(=O)n(CC(=O)NC2CCc3ccccc32)n1 (centres undefined)	Pf growth 96h inconclusive, HCMV inh -87.4
CC(=O)O[C@]1(C(C)=O)CC[C@H]2[C@@H]3C=C(C)C4=CC(=O)CC[C@@H]4[C@H]3CC[C@@]21C	Sm TGR block inconclusive, Pf growth 96h inconclusive, Pf growth 48h 13µM (no result: SARS PLpro yeast)
C#CCOCCOCCOCCNc1nc(N2CCN(C(=O)[C@H](CC(N)=O)n3cc(C(N)[C@@H](C)CC)nn3)CC2)nc(N2CCN(C(=O)[C@H](CCC(=O)O)n3cc([C@@H](N)CCCCN)nn3)CC2)n1 (some centres undefined)	none (no result: Sm TGR block, Pf growth 96h, Pf growth 48h)
CNC(=O)Nc1ccc(C(=O)N/N=C\C23CC[C@@H](O)CC2(O)CC[C@@H]2[C@@H]3CCC3(C)C(C4=CC(=O)OC4)CCC23O)cc1 (some centres undefined)	none
CCCC1(c2ccccc2)NC(=O)N(CC(=O)Nc2sc(-c3ccccc3)cc2C(=O)OCC)C1=O (centres undefined)	Pf growth 48h inconclusive, HCMV inh -62 (no result: Pf growth 96h)
CCOc1ccc(NS(=O)(=O)c2ccc(C(=O)NCc3cccnc3)cc2)cc1	Pf growth 96h inconclusive, HCV inhibitor inconclusive
COc1ccc(NC(=O)CN(c2ccc(OC)cc2)S(=O)(=O)c2c(C)nn(C)c2C)cc1	Pf growth 48h inconclusive
COc1ccc(/C=N/NC(=O)c2nnn(-c3nonc3N)c2-c2cccs2)cc1OC	Pf growth 96h inconclusive, Pf growth 48h inconclusive
CC(C)c1ccc(NC(=O)c2ccc(NC3=NC4CS(=O)(=O)CC4S3)cc2)cc1 (centres undefined)	HCMV inh inconclusive
COc1cc(/C=C(/C#N)c2nc(-c3cc4ccccc4oc3=O)cs2)cc([N+](=O)[O-])c1O	Pf growth 96h inconclusive, Pf growth 48h 2.33µM, HCMV inh -86.7 (no result: HCV inhibitor)
COc1cccc(/C(O)=C2/C(=O)C(=O)N(CCN3CCOCC3)C2c2cccnc2)c1 (centres undefined)	Sm TGR block 22.4µM, Pf growth 48h inconclusive (no result: Pf growth 96h)
C=CCNC(=O)O/N=C/c1csc([N+](=O)[O-])c1	Sm TGR block inconclusive, Pf growth 96h inconclusive
CCOc1ccc(C2C(C(=O)Nc3ccccc3OC)=C(C)Nc3c(C(=O)Nc4cccc(C)c4)cnn32)cc1 (centres undefined)	none (no result: SARS PLpro yeast, Pf growth 96h, Pf growth 48h, HCV inhibitor)
CCN1CCC(N(Cc2cccc(OC)c2)C(=O)Nc2ccc(C)cc2Cl)CC1	none (no result: SARS PLpro yeast, Pf growth 96h, Pf growth 48h, HCV inhibitor)
Cc1ccc(Nc2c([N+](=O)[O-])ccc3nonc23)cc1C	Pf growth 48h inconclusive
CCCC(=O)NCCCCNC(=O)CCC	none
O=[N+]([O-])c1ccc(-c2ccc(/C=N/Nc3nc(NCc4ccccc4)nc(N4CCOCC4)n3)o2)cc1	Pf growth 96h inconclusive, Pf growth 48h 1.47µM, HCV inhibitor inconclusive, HCMV inh -88.1
C=CCNS(=O)(=O)c1cc(S(=O)(=O)NCC=C)c(OC)cc1OC	Pf growth 96h 2.9µM
N#CC(=C1C=CC(=NO)C(Cl)=C1)c1ccc(Cl)cc1	HCMV inh -74 (no result: Sm TGR block, SARS PLpro yeast, Pf growth 96h, Pf growth 48h)
Nc1nc2c(Cl)ccc(Cl)c2s1	Pf growth 96h 8.3µM, Pf growth 48h inconclusive, HCMV inh inconclusive
COc1ccc(NC(=O)c2cc(C3CCCCN3C(=O)c3cc(OC)c(C)c(OC)c3)on2)c(C)c1 (centres undefined)	none (no result: Sm TGR block, SARS PLpro yeast, Pf growth 96h, Pf growth 48h, HCV inhibitor)
CCCCn1c(N)c(S(=O)(=O)c2ccc(C)cc2)c2nc3ccccc3nc21	Pf growth 96h 11.7µM, Pf growth 48h inconclusive, HCV inhibitor inconclusive (no result: HCMV inh)
Cc1sc2ncnc(N3CCC(C(=O)Nc4ccc(OC(F)F)c(Cl)c4)CC3)c2c1C	HCV inhibitor 20µM (no result: Sm TGR block, Pf growth 96h, Pf growth 48h)
COc1coc(C(O)C[N+](=O)[O-])cc1=O (centres undefined)	Sm TGR block 50.1µM
COc1cc(CNCCc2ccc(S(N)(=O)=O)cc2)ccc1OCC(=O)N1CCCCC1	Pf growth 96h 4.1µM
Cc1cccc(C)c1NC(=O)CSCc1cccc(CSCC(=O)Nc2c(C)cccc2C)n1	Pf growth 96h 5.2µM (no result: Pf growth 48h)
CCNC(=O)C1(C)CCCN(Cc2ccc(-c3ccccn3)cc2)C1 (centres undefined)	HCMV inh -100 (no result: Sm TGR block, SARS PLpro yeast, Pf growth 96h, Pf growth 48h, HCV inhibitor)
CCOC(=O)C1=C(C)N=c2s/c(=C/c3ccccc3)c(=O)n2C1c1ccc(OC)c(OC)c1 (centres undefined)	Pf growth 96h inconclusive, Pf growth 48h inconclusive
COc1ccc2cc1Oc1cc3c(cc1OC)CC[N+](C)(C)C3Cc1ccc(cc1)Oc1c(OC)c(OC)cc3c1C(C2)[N+](C)(C)CC3 (centres undefined)	none (no result: Sm TGR block, SARS PLpro yeast, HCV inhibitor, HCMV inh)
COc1ccc2[nH]c(C)c(C(=O)CN3CCN(C/C=C/c4ccccc4)CC3)c2c1	Pf growth 96h 8.28µM, Pf growth 48h inconclusive, HCV inhibitor inconclusive
CCN(Cc1ccncc1)C(=S)Nc1ccccc1	Pf growth 96h 2.9µM
CC(C)c1ccc(O)c(NC(=S)NC(=O)c2ccc3c(c2)OCO3)c1	Pf growth 96h inconclusive, Pf growth 48h inconclusive, HCV inhibitor inconclusive
COc1cccc(OC)c1C(=O)NCC12CC3CC(C1)CC(CNC(=O)c1c(OC)cccc1OC)(C3)C2	Pf growth 96h 3.29µM
Cc1cccc(C)c1NC(=O)C1(C)CSCC(=O)N1CCc1ccccc1F (centres undefined)	none (no result: Sm TGR block, SARS PLpro yeast, Pf growth 96h, Pf growth 48h, HCV inhibitor)
CCCCNC(=S)N(C)/N=C/c1sc(N2CCCCC2)nc1-c1cccs1	Pf growth 96h 12µM, Pf growth 48h 10µM (no result: HCMV inh)
Nc1nc(NCCOCCO)nc(Nc2cccc(F)c2)c1[N+](=O)[O-]	Pf growth 96h inconclusive, Pf growth 48h inconclusive, HCV inhibitor inconclusive
COc1ccc(CN2CCC(Cc3ccccc3)CC2)cc1OC	Pf growth 48h inconclusive, HCV inhibitor inconclusive
COc1ccc(OCC(=O)NC2CCCc3ccccc32)cc1 (centres undefined)	HCV inhibitor inconclusive, HCMV inh inconclusive
Cc1nc(SCC(=O)Nc2c(C)n(C)n(-c3ccccc3)c2=O)c(C#N)c(C)c1C	none
Cc1nc([N+](=O)[O-])cn1-c1ccc(N)cc1	Pf growth 96h 12µM
COc1ccc(NS(=O)(=O)c2cc(NC(=O)c3cccs3)ccc2N2CCCC2)cc1	Pf growth 96h inconclusive, HCV inhibitor inconclusive, HCMV inh -97

High-throughput results deposited in PubChem by National Center for Advancing Translational Sciences (NCATS).
